Common to all, as to conditions: actives raise or lower the signal
Assay [1] can be described thus: CEETOX_H295R_OHPROG: CeeTox H295R High-throughput Steroidogenesis Assay for OH-Progesterone (OHPROG) (AID 2283435).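 For AC50: human adrenal H295R cells primed 48 h with 10 µM forskolin; 17alpha-hydroxyprogesterone secreted into medium measured by HPLC-MS/MS.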 An outline of the steps: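 Human adrenocortical H295R cells, passage 10 or lower, were treated with chemical for 48 h after forskolin priming, and hormone output in the medium was quantified by LC-MS/MS.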
Assay [2] is described as follows: CEETOX_H295R_CORTIC: CeeTox H295R High-throughput Steroidogenesis Assay for Corticosterone (CORTIC) (AID 2283437).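 For AC50: human H295R adrenal cells prestimulated with forskolin before chemical exposure.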 An outline of the steps: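 Medium corticosterone was quantified by tandem mass spectrometry following 48 hours of chemical exposure (0.1% DMSO) in human H295R cells previously stimulated 48 hours with 10 uM forskolin. Viability checked by MTT; chemicals diluted and retested when viability fell below 70%.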

Assay [3] can be described thus: CEETOX_H295R_CORTISOL: CeeTox H295R High-throughput Steroidogenesis Assay for Cortisol (AID 2283438).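 Note: cortisol secreted into medium quantified by LC-MS/MS.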 An outline of the steps: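 Steroidogenesis in H295R, per modified OECD 456: 48 h forskolin (10 uM), then 48 h exposure, 0.1% DMSO. Cortisol by extraction and tandem MS; viability by MTT (570/650 nm); cytotoxic chemicals diluted and re-tested.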
The nature of assay [4]: CEETOX_H295R_DOC: CeeTox H295R High-throughput Steroidogenesis Assay for DOC (AID 2283439). The procedure, abridged: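 H295R, fsk 10 uM ×48 h pre, cmpd ×48 h (0.1% DMSO). Media → MTBE extr. → LC-MS/MS, DOC. Bidirectional fit vs DMSO; MTT viability same wells, re-test diluted if <70%.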
Assay [5] can be described thus: CEETOX_H295R_ESTRADIOL: CeeTox H295R High-throughput Steroidogenesis Assay for Estradiol (AID 2283440).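 Note: estradiol secreted into medium quantified by LC-MS/MS after dansyl derivatisation.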 The procedure, abridged:
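H295R, 48 h forskolin (10 uM) prestim → 48 h compound, 0.1% DMSO final. Estradiol in medium: MTBE extraction, dansyl chloride derivatization, LC-MS/MS. Fit bidirectional vs DMSO baseline; MTT viability in same wells.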

Assay [6] can be described thus: CEETOX_H295R_ESTRONE: CeeTox H295R High-throughput Steroidogenesis Assay for Estrone (AID 2283441).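 For AC50: human adrenal H295R cells prestimulated with forskolin for two days.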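 Note: estrone secreted into medium measured by LC-MS/MS after dansyl derivatization.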 An outline of the steps: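 Forskolin-stimulated H295R cells are treated 48 h with chemical, and estrone in the medium is measured by LC-MS/MS. Activity is fitted in both directions relative to DMSO controls, with chemicals diluted until MTT viability reaches at least 70%.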

A short description of assay [7]: CEETOX_H295R_PROG: CeeTox H295R High-throughput Steroidogenesis Assay for Progesterone (PROG) (AID 2283442).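 For AC50: human H295R adrenal cells primed with 10 µM forskolin before dosing.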 An outline of the steps:
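Progesterone read-out: HPLC-MS/MS on MTBE extracts of conditioned medium after 48 h chemical exposure of forskolin-primed (10 uM, 48 h) H295R cells. Gain or loss of signal was fitted relative to DMSO baseline.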

Assay [8] is described as follows: CEETOX_H295R_ANDR: CeeTox H295R High-throughput Steroidogenesis Assay for Androstenedione (ANDR) (AID 2283436). An outline of the steps:
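Medium from 48 h chemical-treated H295R adrenal cells was extracted with MTBE and androstenedione measured by LC-MS/MS. Activity was fit in both directions relative to DMSO. Cytotoxic concentrations were re-tested after dilution until MTT viability reached ≥70%.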

Assay [9] can be described thus: CEETOX_H295R_TESTO: CeeTox H295R High-throughput Steroidogenesis Assay for Testosterone (TESTO) (AID 2283457).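 For AC50: cells exposed to chemicals for 48 h before medium collection.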 The procedure, abridged:
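Readout: testosterone quantified by HPLC-MS/MS (C18, ESI positive) after MTBE liquid-liquid extraction of culture medium. Cells were H295R, 48 h chemical exposure per OECD 456 with modifications. Gain or loss of signal fitted relative to DMSO.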

Activity calls are given as the source filed them. Rule for the calls: active = hit-call score of the fitted dose curve at least 0.9, where 1 is the maximum; inactive = score below 0.9.

As a reminder, the AC50 is the concentration giving half of the maximal activity seen. Regarding `C#C[C@]1(O)CC[C@H]2[C@@H]3CCC4=Cc5oncc5C[C@]4(C)[C@H]3CC[C@@]21C`, the AC50 was 0.871 µM (active) in assay [1]; 14.5 µM (active) in assay [2]; 3.34 µM (active) in assay [3]; 5.57 µM (active) in assay [5]; 3.42 µM (active) in assay [6]; 0.225 µM (active) in [7]. Besides, the compound was called inactive in assay [4].

For `CC1COc2ccccc2N1C(=O)C(Cl)Cl` (stereo not drawn), the AC50 in assay [2] is 9.46 µM (active); in assay [3], 32.3 µM (active); in assay [4], 10.4 µM (active). The call in [5], in [6] and in [7] was inactive.

On to `O=c1cc(-c2ccccc2)oc2cc(O)cc(O)c12`, for which the AC50 in [1] is 16.6 µM (active); in assay [2] it was 5.66 µM (active); in [4], 12.2 µM (active); in [7], 16.1 µM (active); in [9] it was 5.61 µM (active). Also, the call in [8] and in assay [3] was inactive.

`C=CC(C)(C)O`: the result in [1], in assay [8], in [2], in assay [3], in assay [4] and in [5] was inactive. The call in assay [6], in [7] and in [9] was inactive.

In the case of `O=C(O)C[C@H](O)C[C@H](O)/C=C/c1c(C2CC2)nc2ccccc2c1-c1ccc(F)cc1`, the AC50 in assay [1] is 0.0582 µM (active); in [8], 0.0768 µM (active); in [2] it was 0.0418 µM (active); in assay [4], 0.0331 µM (active); in assay [7], 0.0233 µM (active); in assay [9], 0.0871 µM (active). Moreover, the call in assay [3] was inactive.

As for `CC(C)=CCCC(C)=CCCC(C)=CCO`, in [1], the AC50 is 31.5 µM (active).

As to `CSc1nc(NC2CC2)nc(NC(C)(C)C)n1`, the outcome in assay [1] and in assay [7] was inactive.

In the case of `Cc1cccc(C)c1C`, the outcome in assay [1], in assay [2], in assay [3], in assay [4] and in assay [7] was inactive.

Consider `Nc1ccc(F)c([N+](=O)[O-])c1`, for which the AC50 in assay [1] is 37.7 µM (active); in [7], 50 µM (active). For the same compound, the compound was called inactive in assay [2], in [3], in assay [4], in assay [5] and in [6].

As for `C=CCOc1nc(OCC=C)nc(OCC=C)n1`, the compound was classed as inactive in [1] and in assay [4]. Further, the results for the AC50 in assay [2], in assay [3] and in [7] were 31.7 µM (active), 29.3 µM (active) and 50 µM (active), respectively.

Consider `Cc1ccc2n[nH]nc2c1`, for which the compound was classed as inactive in assay [1], in assay [2], in assay [3], in assay [4], in assay [5] and in [6]. Besides, the result in [7] was inactive.

For the origin of these results see PubChem BioAssay (EPA / NIEHS).
